According to PubChem BioAssay AID624139 (Broad Institute, 2012):
The campaign covered roughly 17,000 compounds. About 220 (1.3%) were called active.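 How the source made its calls: active means spot fluorescence over background significantly raised, with a chance value under 7% in all four replicate spots of the compound; inactive means the rest.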 For the sample, actives were picked, then their nearest neighbours and some compounds at random.

molecular target: Nuclear factor NF-kappa-B p105 subunit (Homo sapiens) (UniProt P19838); test: binders of NF-kB p50 subunit, primary screen, biochemical, small molecule microarray, anti-His fluorescence (AID 624139); conditions: anti-His fluorescence binding;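 further: probe protein is his-tagged human p50 processed subunit at 1 µg/ml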
Sequence (P19838 1-433 limits assumed): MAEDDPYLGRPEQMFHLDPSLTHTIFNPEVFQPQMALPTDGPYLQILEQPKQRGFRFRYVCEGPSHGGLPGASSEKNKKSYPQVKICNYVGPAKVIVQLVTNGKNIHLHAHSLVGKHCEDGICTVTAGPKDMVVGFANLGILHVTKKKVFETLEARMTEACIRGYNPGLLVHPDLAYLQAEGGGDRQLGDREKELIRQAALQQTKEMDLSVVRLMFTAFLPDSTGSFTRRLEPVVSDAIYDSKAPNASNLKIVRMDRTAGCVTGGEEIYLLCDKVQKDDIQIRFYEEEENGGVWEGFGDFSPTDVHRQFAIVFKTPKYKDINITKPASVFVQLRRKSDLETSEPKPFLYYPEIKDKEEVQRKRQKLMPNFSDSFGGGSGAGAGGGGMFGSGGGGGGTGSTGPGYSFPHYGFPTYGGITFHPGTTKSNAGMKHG

SMILES	outcome
C[C@H](CO)N1C[C@H](C)[C@H](CN(C)C(=O)CCC(F)(F)F)OCCCC[C@H](C)Oc2ccc(NS(C)(=O)=O)cc2C1=O	inactive
COC(=O)C1=C[C@@H](O)[C@@H](O)[C@H](O[C@@H]2O[C@H](CO)[C@@H](O)[C@H](O)[C@H]2OC(=O)/C=C/c2ccccc2)C1	inactive
Cc1ccc(S(=O)(=O)Nc2ccc3c(c2)C(=O)N([C@@H](C)CO)C[C@H](C)[C@@H](CN(C)S(=O)(=O)c2ccc(C)cc2)O3)cc1	inactive
C[C@@H]1CN([C@H](C)CO)C(=O)Cc2cc(NC(=O)Cc3cn(C)c4ccccc34)ccc2O[C@@H]1CN(C)Cc1ccc(C(F)(F)F)cc1	inactive
CNC[C@H]1Oc2ccc(N(C)C)cc2CC(=O)N([C@@H](C)CO)C[C@@H]1C	inactive
C[C@@H]1CCCCO[C@@H](CN(C)Cc2ccc(Cl)c(Cl)c2)[C@@H](C)CN([C@@H](C)CO)C(=O)c2cc(NS(C)(=O)=O)ccc2O1	inactive
Cc1noc(C)c1S(=O)(=O)Nc1ccc2c(c1)C(=O)N([C@H](C)CO)C[C@H](C)[C@H](CN(C)C(=O)CCC(F)(F)F)OCCCC[C@H](C)O2	active
C[C@@H]1CN([C@H](C)CO)C(=O)c2cc(NC(=O)CCCN(C)C)ccc2O[C@H]1CN(C)Cc1ccc(C(=O)O)cc1	inactive
COC(=O)c1c(NC(=O)c2cc(-c3ccccn3)nc3c(C)cc(C)cc23)sc(C)c1C	inactive
COc1ccc(S(=O)(=O)N(C)C[C@@H]2Oc3ccc(NS(=O)(=O)c4ccc(Cl)cc4)cc3C(=O)N([C@H](C)CO)C[C@H]2C)cc1	inactive
COc1ccc(C#Cc2ccc3c(c2)[C@]2(C(=O)N3)[C@H](C(=O)N3CCc4cc(OC)c(OC)cc4C3)[C@H]3C(=O)O[C@H](c4ccccc4)[C@H](c4ccccc4)N3[C@@H]2c2ccc(O)cc2)cc1	active
C[C@@H]1CN([C@@H](C)CO)C(=O)c2cccc(NC(=O)c3nc4ccccc4s3)c2O[C@H]1CN(C)S(=O)(=O)c1cccs1	inactive
Cc1noc(C)c1NC(=O)Nc1ccc2c(c1)CC(=O)N([C@H](C)CO)C[C@H](C)[C@H](CN(C)C(=O)NC(C)C)O2	inactive
CC(C)NC(=O)Nc1ccc2c(c1)C(=O)N([C@@H](C)CO)C[C@H](C)[C@@H](CN(C)Cc1ccc(C(=O)O)cc1)OCCCC[C@H](C)O2	inactive
C[C@H](CO)N1C[C@H](C)[C@H](CN(C)Cc2ccncc2)Oc2ccc(NC(=O)Nc3ccc(F)cc3)cc2C1=O	inactive
COc1ccc(CN(C)C[C@H]2Oc3ccc(NC(=O)CCN4CCOCC4)cc3C(=O)N([C@@H](C)CO)C[C@H]2C)cc1	inactive
C[C@@H]1CCCCO[C@H](CN(C)C)[C@H](C)CN([C@@H](C)CO)C(=O)c2cc(NC(=O)Cc3ccccc3)ccc2O1	inactive
O=c1c2ccccc2[nH]c(=S)n1CCN1CCC(=C(c2ccc(F)cc2)c2ccc(F)cc2)CC1	active
CO[C@H]1O[C@H](CO)[C@@H](OC(=O)Nc2ccccc2)[C@H](OC(=O)Nc2ccc3c(c2)OCO3)[C@H]1OC(=O)Nc1ccc2c(c1)OCO2	inactive
C[C@@H]1CN([C@@H](C)CO)C(=O)c2cc(NS(=O)(=O)c3cn(C)cn3)ccc2O[C@@H]1CN(C)C(=O)NC1CCCCC1	inactive
CNC[C@H]1Oc2ccc(NC(=O)Nc3ccc(F)cc3)cc2C(=O)N([C@@H](C)CO)C[C@@H]1C	inactive

SMILES	outcome
C/C(=C/CC[C@@H](CO)[C@H]1CC[C@@]2(C)[C@@H]3CC[C@H]4C(C)(C)[C@@H](O[C@@H]5O[C@H](CO)[C@@H](O)[C@H](O)[C@H]5O)C[C@H](O)[C@@]45C[C@@]35CC[C@]12C)CO	inactive
C[C@H](CO)N1C[C@H](C)[C@@H](CN(C)Cc2cccc3c2OCCCO3)OCc2cn(nn2)CCCC1=O	inactive
CN(C)Cc1c(O)ccc2occ(C(O)c3ccccc3)c12 (stereo not drawn)	inactive
CC(C)NC(=O)N(C)C[C@H]1OCCCC[C@H](C)Oc2ccc(NC(=O)CCC(F)(F)F)cc2C(=O)N([C@@H](C)CO)C[C@@H]1C	inactive
C[C@H](CO)N1C[C@H](C)[C@@H](CN(C)C(=O)Nc2cccc3ccccc23)Oc2c(NS(=O)(=O)c3ccccc3)cccc2C1=O	inactive
OC(COc1ccc2ccccc2c1)Cn1cncn1 (stereo not drawn)	inactive
C=C1CCCC(C)(C(=O)OC)C1CC/C(C)=C/CCC1=CC(=O)OC1 (stereo not drawn)	inactive
Cc1ccc(S(=O)(=O)NCC(=O)N2CCN(c3ccccn3)CC2)cc1	inactive
CC(C)NC(=O)Nc1ccc2c(c1)CC(=O)N([C@@H](C)CO)C[C@@H](C)[C@H](CN(C)Cc1ccc(C(F)(F)F)cc1)O2	inactive
C[C@@H]1CN([C@H](C)CO)C(=O)Cc2cc(NS(=O)(=O)c3ccc(Cl)cc3)ccc2O[C@@H]1CN(C)S(=O)(=O)c1ccc(Cl)cc1	inactive
C#Cc1ccc([C@H]2C=C(C(=O)O)O[C@@H](OCC)[C@@H]2CCCO)cc1	inactive
Cc1cc(C)c(NC(=O)CCCC(=O)O)c(C)c1	inactive
C=C(CC/C=C(\C)C(=O)O)C1(O)CC=C(C)CC1 (stereo not drawn)	inactive
C[C@H](CO)N1C[C@H](C)[C@H](CN(C)C(=O)NC2CCCCC2)Oc2ccc(NC(=O)c3ccncc3)cc2CC1=O	inactive
CCOC(=O)Cc1csc(NC(=O)c2sc3cccc(F)c3c2Cl)n1	inactive
C[C@@H]1CCCCO[C@H](CN(C)C(=O)Nc2ccccc2)[C@H](C)CN([C@@H](C)CO)C(=O)c2cc(N(C)C)ccc2O1	inactive
C[C@@H]1CN([C@H](C)CO)C(=O)c2cccc(NS(C)(=O)=O)c2O[C@@H]1CN(C)S(=O)(=O)c1cccs1	inactive
CC1(C)CC[C@@]2(C(=O)O)C(C1)C1=CCC3[C@@]4(C)CC[C@H](O)C(C)(C)C4CC[C@@]3(C)[C@]1(C)C[C@H]2O (stereo partly drawn)	inactive
C[C@H]1CCCCO[C@@H](CN(C)Cc2ccncc2)[C@@H](C)CN([C@@H](C)CO)C(=O)c2cc(NC(=O)Nc3ccc(F)cc3)ccc2O1	inactive
NC(=O)CSc1nnc(-c2ccccc2F)n1-c1ccccc1	inactive
N#Cc1c(SCC(=O)Nc2ccccc2)ncc2cc3ccccc3nc12	inactive

SMILES	outcome
CCOC(=O)c1sc(NC(=S)Nc2ccc3c(c2)OCCO3)c(C(=O)OCC)c1C	inactive
Cc1ccc(S(=O)(=O)N2CCCC2C(=O)NCCO)cc1 (stereo not drawn)	inactive
C[C@@H]1CCCCO[C@H](CN(C)C(=O)CCC(F)(F)F)[C@@H](C)CN([C@@H](C)CO)C(=O)c2cc(NC(=O)c3ccncc3)ccc2O1	active
CCCN(C)C[C@@H]1Oc2ncc(C#Cc3ccccc3)cc2C(=O)N([C@H](C)CO)C[C@@H]1C	inactive
Cc1noc(C)c1S(=O)(=O)Nc1ccc2c(c1)CC(=O)N([C@H](C)CO)C[C@@H](C)[C@@H](CN(C)C)O2	inactive
C[C@@H]1CN([C@H](C)CO)C(=O)c2cc(NC(=O)Nc3ccc4c(c3)OCO4)ccc2O[C@@H]1CN(C)C(=O)Nc1ccc(F)cc1	inactive
COc1ccc(S(=O)(=O)Nc2cccc3c2O[C@@H](CN(C)S(=O)(=O)c2ccc(F)cc2)[C@H](C)CN([C@H](C)CO)C3=O)cc1	inactive
C[C@@H]1CN([C@H](C)CO)C(=O)c2cccc(NS(=O)(=O)c3cn(C)cn3)c2O[C@H]1CN(C)S(=O)(=O)c1ccc(Cl)cc1	inactive
C[C@@H]1CN([C@H](C)CO)C(=O)c2cccc(NS(=O)(=O)c3ccc(Cl)cc3)c2O[C@@H]1CN(C)C(=O)Nc1cccc2ccccc12	inactive
Cc1ccc(N(C(C)C(=O)Nc2ccc(Br)cc2F)S(C)(=O)=O)cc1C (stereo not drawn)	inactive
COc1ccc(CN(C)C[C@@H]2Oc3ccc(NC(=O)c4ccncc4)cc3CC(=O)N([C@H](C)CO)C[C@H]2C)cc1	inactive
Cc1ccc(C(=O)NCCNS(=O)(=O)c2ccccc2)cc1	inactive
C[C@@H]1CCCCO[C@H](CN(C)S(=O)(=O)c2cccs2)[C@@H](C)CN([C@@H](C)CO)C(=O)c2cc(NC(=O)Nc3ccc4c(c3)OCO4)ccc2O1	inactive
C[C@H](CO)N1C[C@H](C)[C@@H](CN(C)C(=O)Nc2ccccc2)Oc2ccc(N(C)C)cc2C1=O	inactive
C[C@@H]1CN([C@H](C)CO)C(=O)c2cc(NS(=O)(=O)c3cccs3)ccc2O[C@@H](C)CCCCO[C@@H]1CN(C)S(=O)(=O)c1cccs1	inactive
Cc1noc(C)c1S(=O)(=O)N(C)C[C@@H]1OCCCC[C@H](C)Oc2ccc(NC(=O)NC(C)C)cc2C(=O)N([C@H](C)CO)C[C@@H]1C	inactive
C[C@@H]1CN([C@@H](C)CO)C(=O)c2cc(NS(=O)(=O)c3ccccc3)ccc2O[C@@H](C)CCCCO[C@H]1CN(C)C(=O)C1CCCCC1	inactive
CNC[C@@H]1Oc2c(NC(=O)C3CCOCC3)cccc2C(=O)N([C@@H](C)CO)C[C@H]1C	inactive
C[C@@H]1CCCCO[C@@H](CN(C)Cc2ccncc2)[C@H](C)CN([C@@H](C)CO)C(=O)c2cc(NS(=O)(=O)c3ccccc3)ccc2O1	inactive
C[C@H](CO)N1C[C@H](C)[C@@H](CN(C)C(=O)C2CCCCC2)OCCCC[C@H](C)Oc2ccc(N(C)C)cc2C1=O	inactive
O=C(Cn1c(-c2ccccn2)nc2ccccc21)NCCN1CCOCC1	inactive

SMILES	outcome
C[C@H](CO)N1C[C@H](C)[C@H](CN(C)S(=O)(=O)c2cn(C)cn2)Oc2c(NC(=O)C3CCOCC3)cccc2C1=O	inactive
CC(C)NC(=O)N(C)C[C@H]1OCCCC[C@H](C)Oc2ccc(NC(=O)CCCN(C)C)cc2C(=O)N([C@@H](C)CO)C[C@H]1C	inactive
COc1ccc(C)cc1NC(=O)NCCc1ccc(OC)c(OC)c1	inactive
Cc1noc(C)c1NC(=O)Nc1ccc2c(c1)C(=O)N([C@H](C)CO)C[C@H](C)[C@H](CN(C)C(=O)C1CCCCC1)OCCCC[C@@H](C)O2	inactive
O=c1c(-c2ccc(O[C@@H]3O[C@H](CO)[C@@H](O)[C@H](O)[C@H]3O)cc2)coc2c([C@@H]3O[C@H](CO)[C@@H](O)[C@H](O)[C@H]3O)c(O)cc(O)c12	inactive
C[C@H](CO)N1C[C@H](C)[C@@H](CN(C)CC2CC2)Oc2ccc(NC(=O)Nc3ccccc3)cc2CC1=O	inactive
COC(=O)c1c(NC(=S)Nc2ccc(S(=O)(=O)NC34CC5CC(CC(C5)C3)C4)cc2)sc2c1CCC2	inactive
Cc1noc(C)c1S(=O)(=O)N(C)C[C@H]1Oc2ccc(NC(=O)Nc3cccc4ccccc34)cc2CC(=O)N([C@@H](C)CO)C[C@H]1C	inactive
Cc1noc(C)c1NC(=O)N(C)C[C@@H]1OCCCC[C@H](C)Oc2ccc(NC(=O)CCC(F)(F)F)cc2C(=O)N([C@@H](C)CO)C[C@@H]1C	inactive
O=C1O[C@@H](c2ccccc2)[C@@H](c2ccccc2)N2[C@@H](c3ccccc3OCCO)[C@]3(C(=O)Nc4ccccc43)[C@@H](C(=O)N3CCCCCCC3)[C@H]12	inactive
C[C@@H]1CN([C@@H](C)CO)C(=O)CCCn2nncc2CO[C@H]1CN(C)Cc1ccc(C(F)(F)F)cc1	inactive
Cc1cccc(NC(=O)CN2C(=O)CNC2=O)c1	inactive
O=C1c2ccccc2C(=O)N1CCCn1c2ccccc2c2nc3ccc([N+](=O)[O-])cc3cc21	inactive
CNC[C@@H]1Oc2c(NS(C)(=O)=O)cccc2C(=O)N([C@@H](C)CO)C[C@H]1C	inactive
Cc1nc(SCC(=O)N2c3ccccc3Sc3ccccc32)nc2c1CCCC2	inactive
C[C@@H]1CN([C@H](C)CO)C(=O)CCCn2cc(nn2)CO[C@H]1CN(C)C(=O)Nc1ccc(N2CCCCC2)cc1	inactive
C[C@@H]1CN([C@H](C)CO)C(=O)Cc2cc(NS(=O)(=O)c3cccs3)ccc2O[C@H]1CN(C)C(=O)Nc1ccc2c(c1)OCO2	inactive
C[C@H](CO)N1C[C@H](C)[C@@H](CN(C)C(=O)Nc2ccccc2)Oc2ccc(NC(=O)C3CC3)cc2CC1=O	inactive
CC(C)NC(=O)N(C)C[C@H]1OCCCC[C@H](C)Oc2ccc(NC(=O)CCC(F)(F)F)cc2C(=O)N([C@H](C)CO)C[C@H]1C	inactive
COc1ccc(S(=O)(=O)N(C)C[C@@H]2Oc3ccc(NC(=O)Cc4ccccc4)cc3CC(=O)N([C@@H](C)CO)C[C@H]2C)cc1	inactive
